# Target: SLTM (Homo sapiens, UniProt Q9NWH9)
# Assay: protein domain microarray probed with biotinylated miRNA; Domain array: 20 mM Tris-HCl pH 7.4, 200 mM KCl, 0.2 mM EDTA, 0.05% NP40, 2 ug/ul heparin, overnight 4 C. ORF array: PBS pH 7.0 with RNase inhibitor, 100 ng RNA; high values mean tight binding
# Conditions: ssRNA
# Chain of SLTM (Q9NWH9 360-485): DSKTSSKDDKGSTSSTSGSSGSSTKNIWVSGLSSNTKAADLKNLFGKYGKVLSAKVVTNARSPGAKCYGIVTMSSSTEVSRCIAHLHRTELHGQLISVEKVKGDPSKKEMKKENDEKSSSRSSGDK
row,Sequence,binding signal [fluorescence intensity]
1,UGAGGUAGUAGGUUGUAUGGUU,141.8 ± 1.03
2,UGAGGUAGUAGGUUGUGUGGUU,305 ± 14.8
3,UAGCUUAUCAGACUGAUGUUGA,33.6 ± 0.863
4,UGAGGUAGUAGGUUGUAUAGUU,57.9 ± 0.728
5,CAGUGCAAUGAUGAAAGGGCAU,123 ± 2.81
6,AGAGGUAGUAGGUUGCAUAGUU,123

# — PMC11574364
